Measured values published in PubChem BioAssay (NCI).
Compounds without any hit were thinned out: in the full panel of roughly 83,000, 20% have a hit.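 Single-dose data. Exposure time 48 hours. Values below 10 considered active.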 Values without a mark were called inactive. The source made the active and inactive calls.

Assays:
Experiment in all cases: NCI-60 one-dose screen, 48 h (100 = growth as untreated, 0 = no growth, -100 = all killed)
Conditions in all cases: 10 µM unless noted
NCI-H23 lung = system: NCI-H23 lung
NCI-H226 lung = system: NCI-H226 lung
NCI-H322M lung = system: NCI-H322M lung
HOP-62 NSCLC = system: HOP-62 NSCLC
NCI-H460 lung = system: NCI-H460 lung
HOP-92 NSCLC = system: HOP-92 NSCLC
NCI-H522 lung = system: NCI-H522 lung
A549/ATCC NSCLC = system: A549/ATCC NSCLC
786-0 renal = system: 786-0 renal
COLO 205 colon = system: COLO 205 colon
DU-145 prostate = system: DU-145 prostate
K-562 leukemia = system: K-562 leukemia
MALME-3M melanoma = system: MALME-3M melanoma
MDA-MB-231 breast = system: MDA-MB-231 breast
RXF 393 renal = system: RXF 393 renal
SF-268 CNS = system: SF-268 CNS
SF-295 CNS = system: SF-295 CNS
SF-539 CNS = system: SF-539 CNS
M14 melanoma = system: M14 melanoma
UACC-257 melanoma = system: UACC-257 melanoma

Row | Compound | growth (NCI-H23 lung) | growth (NCI-H226 lung) | growth (NCI-H322M lung) | growth (HOP-62 NSCLC) | growth (NCI-H460 lung) | growth (HOP-92 NSCLC) | growth (NCI-H522 lung) | growth (A549/ATCC NSCLC) | growth (786-0 renal) | growth (COLO 205 colon) | growth (DU-145 prostate) | growth (K-562 leukemia) | growth (MALME-3M melanoma) | growth (MDA-MB-231 breast) | growth (RXF 393 renal) | growth (SF-268 CNS) | growth (SF-295 CNS) | growth (SF-539 CNS) | growth (M14 melanoma) | growth (UACC-257 melanoma)
1 | OCc1ccc2c(c1)OCO2 | 95.8% | 94.6% | 104% | 93.5% | 103% | 97.3% | 90.8% | 92.5% | 104% | 108% | 105% | 101% | 97.5% | 102% | 103% | 100% | 93.8% | 96.1% | 103% | 
2 | COc1cc2c(cc1OCCCCCn1c(-c3ccco3)nc3ccccc31)N=C[C@@H]1CCCN1C2=O | -50% (active) | -14.9% (active) | -13% (active) | 6.15% (active) | 4.72% (active) | -5.94% (active) | -23.9% (active) | 9.67% (active) | 11.5% | 4.57% (active) | 29.3% | 5.85% (active) | -47.8% (active) | 9.17% (active) | -40.4% (active) | 8.92% (active) | 9.61% (active) | 1.5% (active) | -23% (active) | 
3 | CC(C)CCC(=O)O[C@H]1CC[C@H]2[C@@H]3CCC4=CC(=O)CC[C@]4(C)[C@H]3CC[C@]12C | 95.2% | 97.5% | 93.4% | 102% | 98.7% | 112% | 93.3% | 96% | 105% | 106% | 96.5% | 98.2% | 84.2% | 98.2% | 107% | 93.1% | 102% | 96% | 98.9% | 
4 | C[CH2][Sn]([Cl])([Cl])[CH2]C.Oc1ccccc1C=NCCN=Cc1ccccc1O | 103% | 99.1% | 101% | 99.2% | 107% | 95.2% | 9.48% (active) | 96% | 116% | 116% | 111% | 84.2% | 95.6% | 107% | 118% | 106% |  | 87.9% | 112% | 94.1%
5 | COc1cc(NCCCN=C(N)N)c2ncccc2c1 | 14.1% | 86.2% | 74% | 73% | 96.4% | 56.7% | -10.2% (active) | 84.8% | 95.4% | 89.8% | 103% | 93.7% | 21.1% | 64.8% | 102% | 25.2% | 88.6% |  | 100% | 90.3%
6 | COc1cc2c(cc1OCCCn1c(-c3ccccn3)nc3ccccc31)N=C[C@@H]1CCCN1C2=O | 15% | -62% (active) | 25.7% | 18% | -22.7% (active) | -59.6% (active) | -5.46% (active) | 20% | -33.7% (active) | 9.33% (active) | 26% | 17.4% | -9.03% (active) | 6.19% (active) | -11.8% (active) | 10.4% | -3.07% (active) | 14.3% | 10.5% | 
7 | O=[N+]([O-])c1ccc(OP(=O)(CCl)N(CCCl)CCCl)cc1 (stereo not drawn) | 108% | 98.9% | 103% | 93.5% | 105% | 114% | 74.8% | 102% | 97.9% | 112% | 110% | 97.1% | 109% | 124% | 101% | 104% |  | 105% | 98.6% | 99.9%
8 | O=C(Nc1ccc(Cl)cc1)Nc1nccs1 | 50.5% | 69.9% | 40.6% | 31.7% | 21% | 38.6% | -32.3% (active) | 38.6% | 56.8% | 3.09% (active) | 17.7% | 15.1% | 45.2% | 46.5% | 2.93% (active) | 48.8% |  | 10.8% | 18.1% | 44.3%
9 | CCCCOc1ccc(C(N)Cc2ccccc2)cc1 (stereo not drawn) | 104% | 112% | 92.4% | 107% | 95.5% | 41% | 93% | 90% | 75.3% | -43.2% (active) | 109% | 54.2% | 106% | 75.1% | 104% | 85.4% | 113% | 102% | 87.1% | 
10 | N#C[S-].[Au+].c1ccc(CN2[CH-]N(Cc3ccccc3)C(c3ccccc3)=C2c2ccccc2)cc1 | 8.69% (active) | 24.4% | 30.3% | 16% | 4.03% (active) | -25% (active) | -30.9% (active) | 12.8% | 7% (active) | -76.9% (active) | 23.6% | 0.413% (active) | -5.77% (active) | -36% (active) | 3.56% (active) | 29.9% |  | 22.9% | 15.8% | -9.77% (active)
11 | N#C[Se]Cc1cc(-c2ccccc2)n(-c2ccc(S(N)(=O)=O)cc2)n1 | -18% (active) | -29.1% (active) | -5.66% (active) | -87.3% (active) | -56.8% (active) | -61.3% (active) | -7.38% (active) | -33.1% (active) | -24.7% (active) | -83.4% (active) | -85.6% (active) | 4.33% (active) | -47% (active) | -68.3% (active) | -3.45% (active) | -59.8% (active) | -55.8% (active) |  | -62.2% (active) | -70.2% (active)
12 | COc1ccc(O)c(CNC(=O)CN2CCCC2=O)c1 | 103% | 99.4% | 95.6% | 97.1% | 97.5% | 86.1% | 101% | 105% | 105% | 100% | 108% | 99.4% | 96.6% | 96.5% | 109% | 96.8% | 103% |  | 98% | 104%
13 | COc1ccc(C(=O)c2sc3nc4c(cc3c2N)N2CCC4CC2)cc1OC | 92.5% | 65.2% | 107% | 72.9% | 103% | 6.56% (active) | 82.4% | 94.8% | 90.9% | 97.1% | 103% | 73.3% | 93% | 66.9% | 85.6% | 105% | 88.9% |  | 109% | 111%
14 | COC1OC(CO)C(O)C(O)[CH]1[Hg][O]C(C)=O (stereo not drawn) | 94.2% | 100% | 91.7% | 102% | 94.9% | 123% | -42.7% (active) | 94.9% | 106% | 98% | 96.3% | 27.3% | 76.4% | 81.9% | 110% | 97.6% | 102% | 106% | 93.7% | 
15 | COc1ccc(/C=C\c2cc(OC)c(OC)c(OC)c2)cc1OCC(=O)Nc1nc2ccc(F)cc2s1 | 34.4% | 42.4% | 70.8% | 51% | 23.9% | 57.7% | 6.14% (active) | 31% | 65% | 32.3% | 30.2% | 38.1% | 38.3% | 46.7% | 9.41% (active) | 49.2% |  | 26.7% | 51.9% | 51%
16 | O=[As](O)(O)c1ccccc1[As](=O)(O)O | 99.9% | 112% | 121% | 110% | 116% | 95.9% | 106% | 91.8% | 119% | 111% | 109% | 107% | 115% | 103% | 120% | 99.3% |  | 96.3% | 116% | 101%
17 | COc1cc(/C=C\c2cc(OC)c(OC)c(OC)c2)cc(N/C=C\C(=O)c2cc(OC)c(OC)c(OC)c2)c1OC | 29.6% | 47.2% | 36.8% | 13.3% | 17.3% | -9.27% (active) | 6.46% (active) | 40% | 44% | 3.1% (active) | 27.2% | 16.2% | 25.9% | 42.7% | 17.4% | 41.1% |  | -9.74% (active) | 2.89% (active) | 68.1%
